Many of the other results were omitted from the sample, so hits are more common in it than they were.
Giardia FBPA inh = qHTS Assay for Inhibitors of Fructose-1,6-bisphosphate Aldolase from Giardia Lamblia | actives 0.71% (n = 290,000) | AID 2451, 2010 | purified Giardia FBPA | Potency, µM (doses to about 59.6 µM), without a hit: at the top dose activity, negative = inhibition, usual class: inhibitors; further: potency means the concentration at half of the fitted maximal effect; on the % scale 0 is the no-effect control and ±100 the full control effect; nearly all actives have a fitted effect of over 55% in size
Target sequence (A8B2U2 whole entry, looked up): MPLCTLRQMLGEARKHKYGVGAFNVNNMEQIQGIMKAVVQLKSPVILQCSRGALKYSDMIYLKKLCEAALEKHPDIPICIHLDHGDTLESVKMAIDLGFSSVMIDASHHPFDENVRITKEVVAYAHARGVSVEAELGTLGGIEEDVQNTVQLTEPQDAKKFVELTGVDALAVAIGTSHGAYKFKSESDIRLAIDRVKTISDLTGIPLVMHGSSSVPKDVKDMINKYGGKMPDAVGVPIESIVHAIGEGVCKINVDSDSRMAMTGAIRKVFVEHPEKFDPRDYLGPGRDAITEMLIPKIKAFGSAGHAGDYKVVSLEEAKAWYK
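Giardia FBPA (40 nM reagent) was preincubated 10 min at RT with compound (up to 57.5 uM final), then substrate plus GAPDH/TPI/NAD/arsenate coupling system with diaphorase/resazurin was added; resorufin fluorescence (525/598 nm) was read after 20 min.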
CHX counter = Cycloheximide Counterscreen for Small Molecule Inhibitors of Shiga Toxin. actives 12% (n = 300,000). cell reporter, cycloheximide protein synthesis inhibition counterscreen. max response, %; in the data active means max response mostly above about 13%, no sharp cut-off; inactive means mostly below about 14%; further: read at 38.3 µM for the half of the compounds with a filed dose; 0% is about no effect
LmPK inh = qHTS Assay for Inhibitors of Leishmania Mexicana Pyruvate Kinase (LmPK); Q27686; purified LmPK, Kinase-Glo ATP luminescence, 1 h; Potency, µM (doses to about 57.5 µM), without a hit: top-dose activity change, negative = inhibition, hits mostly inhibitors; actives 0.37% (n = 290,000); AID 1721, 2009; further: potency means the concentration at half of the fitted maximal effect; on the % scale 0 is the no-effect control and ±100 the full control effect
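Kinase-Glo luminescence read after 1 h RT reaction of 0.1 nM LmPK with 0.5 mM PEP and 0.1 mM ADP. Activity scaled between uninhibited and enzyme-free controls.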
Sm TGR inh = qHTS Assay for the Inhibitors of Schistosoma Mansoni Peroxiredoxins | purified TGR, DTNB reduction, TNB absorbance 405 nm | Potency, µM (highest dose often 114 µM), for inactives: at the top dose activity change, negative = inhibition, hits mostly inhibitors | Schistosoma mansoni thioredoxin glutathione reductase (TGR), Q962Y6 | actives 3% (n = 360,000); further: potency means the concentration at half of the fitted maximal effect; on the % scale 0 is the no-effect control and ±100 the full control effect; nearly all actives have a fitted effect of over 60% in size
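First, TGR (20 nM dispensed) and NADPH were mixed with compound. Second, a 15 min room-temperature incubation followed. Third, further NADPH and then DTNB were added to start the reaction. Finally, TNB absorbance was monitored kinetically.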
Tb PYK inh = qHTS of Trypanosoma Brucei Inhibitors. pyruvate kinase (Trypanosoma brucei), Q57TT1. TbPYK enzyme, Kinase-Glo Plus ATP luminescence, 45 min. Potency, µM (doses to about 76.8 µM), for the others: top-dose activity, negative = inhibition, most hits filed as inhibitors. actives 0.12% (n = 410,000); further: potency means the concentration at half of the fitted maximal effect; on the % scale 0 is the no-effect control and ±100 the full control effect; nearly all actives have a fitted effect of over 50% in size
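Luminescent Kinase-Glo Plus end-point after 45 min room-temperature reaction of T. brucei pyruvate kinase started with 130 uM ADP (final). Buffer TEA 50 mM pH 7.2 with KCl, MgCl2, BSA, Tween-20; titration-based qHTS with fitted concentration-effect curves.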
Shiga toxin inh = A qHTS for Small Molecule Inhibitors of Shiga Toxin. inhibition, % at 38.7 µM. actives 9.2% (n = 290,000). AID 2315, 2010. Vero cells, Shiga toxin protein synthesis inhibition reporter; in the data active means inhibition mostly above about 28%, no sharp cut-off; inactive means mostly below about 43%; further: 0% is about no effect
The depositor's hits bear a star; ? = inconclusive; · = no result given; + = active, no number; [ ] = dose if it differs, or a comment. Unless noted, the call rests on the fitted dose curve; in most records, active means well fitted curve in the direction sought with a large enough effect; inconclusive means small, poorly fitted or top-dose-only effect, or another doubt; inactive means no such curve, though single readings can be large; an effect the other way counts as inactive or inconclusive.

SMILES	Giardia FBPA inh	CHX counter	LmPK inh	Sm TGR inh	Tb PYK inh	Shiga toxin inh
COc1ccc(N(CC(=O)NCc2ccco2)S(=O)(=O)c2ccc(OC)c(OC)c2)cc1	11.3%	-3.8	15.0%	-3.5%[11.4 µM]	-14.1%	-17.8
Cc1nc(-c2coc3cc(OCC(=O)O)ccc3c2=O)cs1	0.6%	-1.9	?	2.6%	-8.8%	-15.9
O=[N+]([O-])c1ccc(/C=N/N2CCCCC2)cc1	3.6%	34.3*	-0.6%	-0.3%	1.1%	127.5*
CCCCN1CCc2nc(N3CCN(c4ncccn4)CC3)ncc2C1	·	·	·	-2.4%	2.5%	·
Cc1cc(C)n(-c2nnc(NC34CC5CC(CC(C5)C3)C4)nn2)n1	-0.6%	36.8*	0.5%	3.0%	-17.6%	21.1*
Cc1cc(-c2n[nH]c(=S)n2/N=C/c2c[nH]c3ccccc23)n[nH]1	-19.2%	-1.7	?	21.2%	2.82µM*	-7.3
COc1ccc(O)c(/C=N/NC(=S)Nc2cccnc2)c1	16.8%	34.1*	-0.7%	0.1%	?	90.7*
CC1(C(=O)NS(=O)(=O)c2ccc(Cl)cc2)CCN1C(=O)Cc1cccs1 (centres undefined)	·	·	·	·	-6.2%	·
COCCCC1CCN(C(=O)c2cc(COc3cc(C)ccc3C)on2)CC1	·	55.7*	3.1%	-21.6%	-7.3%	161.6*
COCCN1CN=C(Nc2nc3ccccc3o2)NC1	·	27.5*	0.3%	-0.8%	-1.5%	34.8
CN(C(=O)c1ccc(NC(=O)C2CCCN(C(=O)OC(C)(C)C)C2)cc1)C1CCC1 (centres undefined)	·	·	·	·	11.1%	·
Cc1ccc(COc2ccc(CNCCCN3CCCCCC3=O)cc2)cc1	?	25.7*	-2.5%	1.4%	16.9%	70.2*
COc1ccnc(Oc2ccc(C)cc2C)c1C#N	3.0%	18.2*	-0.6%	10.2%	-12.3%	11.0
O=[N+]([O-])c1ccc(SCc2ccco2)cc1N1CCOCC1	-3.0%	29.2*	0.2%	3.9%	7.5%	54.0*
CN(CC(=O)Nc1ccc(Cl)c(C(F)(F)F)c1)C(=O)CCCNC(=O)c1ccc(Cl)cc1	·	·	·	-1.3%	2.5%	·
O=C(COC(=O)c1ccc(S(=O)(=O)NCc2ccco2)cc1)NCCC1=CCCCC1	1.9%	-0.6	6.1%	44.7µM*	-3.1%	-40.1
COc1ccc(Oc2ccc(C(F)(F)F)cc2N)cc1	-7.4%	28.9*	0.1%	0.8%	1.4%	55.9*
CCOC(=O)c1c(C)n(C)c2ccc(O)c(CN3CCN(C)CC3)c12	?	-6.2	1.4%	35.5µM*	-5.2%	33.6
CC[n+]1c(C)sc2c3ccsc3ccc21	-8.3%	9.6	-9.5%	10.3%	3.98µM*	-3.1
O=C(Cn1c(SCC(=O)Nc2ccc(F)cc2)nc2ccccc21)NCc1ccccc1Cl	·	·	·	4.9%	-1.3%	·
CC(C)c1ccc(Nc2sc(C(=O)c3ccccc3)c(N)c2S(=O)(=O)c2ccccc2)cc1	·	·	·	2.9%	2.4%	·
CNC(=O)NC(=O)COc1ccc2oc3c(c2c1)CCCC3	-4.2%	22.2*	0.3%	0.9%	3.9%	57.8*
Cc1ccc(Nc2nc(CSc3n[nH]c(N)n3)cs2)cc1	-4.0%	31.4*	-8.3%	0.0%	-13.9%	66.2*
CC(=O)c1cccc(NC(=S)NC2CC2)c1	-10.5%	-3.3	-4.0%	39.8µM*	-4.9%	-10.4
O=C(NNC(=S)Nc1ccccc1)c1cccnc1	-29.7%	20.2*	-1.4%	0.0%	-0.3%	28.3*
SMILES	Giardia FBPA inh	CHX counter	LmPK inh	Sm TGR inh	Tb PYK inh	Shiga toxin inh
CCCCOc1ccc(Cl)cc1Nc1nc(NCCO)nc(N2CCCC2)n1	·	·	·	·	0.9%	·
Cc1nc2ccccc2nc1N/N=C/c1ccc(O)cc1	-15.4%	40.2*	0.6%	8.8%	-4.9%	52.6*
COc1cccc(-c2nc(-c3ccc(-c4ccccc4)nc3OC)no2)c1	·	·	·	4.1%	7.8%	·
CCc1nnc2n1N=C(c1ccccc1)CS2	-0.4%	-2.9	4.0%	44.7µM*	1.1%	-3.5
Cc1nc2ccc(S(=O)(=O)NCC(=O)N3CCc4ccccc43)cc2s1	3.3%	-4.4	-1.3%	56.2µM*	1.7%	-3.3
Cc1ccc(C)c(N2CCN(C(=O)Cn3nc(Cc4cccnc4)c4ccccc4c3=O)CC2)c1	·	·	·	-1.8%	-3.8%	·
COc1ccc(/C=C/C(=O)NC(=S)Nc2ccc(S(=O)(=O)Nc3cc(C)on3)cc2)cc1	?	-2.1	-2.1%	-28.8%	1.8%	18.8
O=C(Nc1ccc(NC(=O)c2cccs2)cc1)c1ccc(Cl)cc1	·	·	·	0.7%	-2.6%	·
CSc1ccc(-c2cccc([N+](=O)[O-])c2)nn1	0.3%	27.4*	-4.1%	0.2%	-6.4%	79.4*
COc1ccc2[nH]cc(CCNc3cc(-c4ccccc4C(F)(F)F)ncn3)c2c1	-18.3%	·	·	·	·	·
COc1ccc(Br)cc1/C=C/C(=O)Nc1ccc(C)cc1	-0.3%	-3.1	2.2%	-8.8%	-0.3%	30.2
COC(=O)c1ccc(/C=N/NC(=O)c2cccc(F)c2)cc1	5.1%	60.8*	?	-9.8%	-9.7%	105.4*
O=C(CSc1nc2ccccc2n1CC(=O)Nc1ccc(F)cc1F)Nc1ccc(F)cc1	·	·	·	-20.4%	1.6%	·
C/C(CC(=O)Nc1ccccn1)=N\NC(=O)C(=O)Nc1ccccc1C	1.4%	0.7	-0.5%	1.1%	-4.6%	-19.7
COc1ccc(C(=O)Nc2ccc(C(=O)Nc3nccs3)cc2)cc1[N+](=O)[O-]	5.3%	-3.9	2.8%	1.7%	3.6%	-8.7
COc1ccc(CNC(=O)c2cc3cc4ccc(C)cc4nc3o2)cc1	·	·	·	-13.5%	-1.4%	·
CS(=O)(=O)c1ccc2nc(NC(=O)CC3CCCC3)sc2c1	-5.4%	24.0*	0.5%	-2.6%	-4.9%	53.1*
CCCCNC(=O)C1CCN(Cc2ccc(OCc3ccccc3)cc2)CC1	-15.8%	25.9*	-1.2%	-1.4%	2.2%	62.7*
CC(C)(C)c1ccc(C(=O)NCC(=O)N2CCCC2)cc1	-3.0%	25.5*	8.0%	0.5%	3.3%	36.6
Cc1cccc(N2CCN(C(=O)c3cc4ccc5cccnc5c4[nH]3)CC2)c1C	·	·	·	-0.5%	1.0%	·
Cc1ccccc1N=Nc1ccc(N=Nc2c(O)ccc3ccccc23)c(C)c1	·	·	·	·	2.3%	·
O=C(Nc1ccc(Cl)c(C(F)(F)F)c1)C(=O)N1CCCCC1	-1.0%	26.8*	-4.7%	3.5%	3.5%	61.3

Source: PubChem BioAssay
